A selection: hits, their analogues and other compounds. The true share with any hit is near 9.4%.
ELG1 genotox: inducers of genotoxicity in HEK293T ELG1-luciferase cells; HEK293T ELG1-luciferase reporter, luminescence, 16 h; Potency, µM (top dose mostly 46 µM), hits mostly activators; 1.3% of 330,000 active; note: nearly all actives have a fitted effect of over 60% in size
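Cells (2,000/well) expressing the ELG1-luciferase fusion are dosed by pin tool and kept 16 hr at 37 °C, 5% CO2. Signal comes from ONE-Glo luciferase reagent after 30 min at room temperature.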
NPC1 promoter act: activates the NPC1 promoter; Huh7 NPC1 promoter luciferase reporter, 24 h; Potency, µM (titrated, usually from 9.22 µM), most hits filed as activators; 2.4% of 320,000 active; AID 485313; note: nearly all actives have a fitted effect of over 60% in size
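Huh7 cells stably carrying NPC1 promoter–luciferase, plated in Opti-MEM with 10% FBS for 2 h, were exposed to compound in DMSO for 24 h at 37 °C; luciferase reagent was added for 10 min and luminescence read.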
ELG1 repair inh: blocks ELG1-dependent DNA repair in HEK293T cells | HEK293T ELG1-luciferase reporter, luminescence, 16 h; DNA damage induced by 5-fluorouridine | Potency, µM (series often up to 46.1 µM), actives largely listed as inhibitors | 2.3% of 330,000 active | AID 504467; note: nearly all actives have a fitted effect of over 55% in size
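DMSO vehicle served as the neutral condition. Each well held 2,000 cells given 5-fluorouridine plus compound; after 16 hr at 37 °C/5% CO2, ONE-Glo was added and luciferase measured 30 min later.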
FLuc modulator: counter-screen for miR-21 project: firefly luciferase inhibitors or activators | purified FLuc, Km substrates, luminescence inhibition | AID 588342 | 6.9% of 360,000 active | Potency, µM (top dose mostly 57.5 µM), actives largely listed as inhibitors; note: nearly all actives have a fitted effect of over 55% in size
Target sequence (P08659 whole entry, looked up): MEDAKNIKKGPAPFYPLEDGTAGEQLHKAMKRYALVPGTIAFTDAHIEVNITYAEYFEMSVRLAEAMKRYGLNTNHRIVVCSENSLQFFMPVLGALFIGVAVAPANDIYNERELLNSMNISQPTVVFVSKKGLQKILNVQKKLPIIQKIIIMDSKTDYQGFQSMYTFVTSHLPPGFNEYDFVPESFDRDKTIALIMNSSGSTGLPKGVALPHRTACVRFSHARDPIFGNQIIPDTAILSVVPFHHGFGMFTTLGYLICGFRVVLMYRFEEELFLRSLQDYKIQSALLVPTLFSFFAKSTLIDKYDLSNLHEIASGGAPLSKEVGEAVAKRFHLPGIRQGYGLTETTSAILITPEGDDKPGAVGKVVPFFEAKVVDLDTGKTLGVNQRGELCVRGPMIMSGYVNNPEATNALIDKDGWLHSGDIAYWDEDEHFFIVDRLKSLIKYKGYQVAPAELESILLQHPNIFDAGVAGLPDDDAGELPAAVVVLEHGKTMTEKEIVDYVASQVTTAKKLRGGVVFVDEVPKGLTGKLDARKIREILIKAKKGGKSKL
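Purified P. pyralis luciferase, 10 nM final, with Km-level 10 uM D-luciferin and 10 uM ATP in 50 mM Tris acetate pH 7.5, 10 mM Mg acetate, 0.01% Tween-20, 0.05% BSA; 6-point qHTS titration about 60 µM downward; luminescence read.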
Rab9 promoter act: activates the Rab9 promoter. Huh7 Rab9 promoter-luciferase reporter, luminescence, 24 h. 2.8% of 320,000 active. Potency, µM (top dose mostly 9.22 µM), hits mostly activators. AID 485297; note: nearly all actives have a fitted effect of over 60% in size
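Luciferase signal after 10 min detection reagent at ambient indicates Rab9 promoter upregulation; stably transfected Huh7 cells were treated 24 h with compound in DMSO at 37 °C, 5% CO2.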
SMN2 splice enh: SMN2 splice variant enhancement | HEK293 SMN2-luciferase splicing reporter, luminescence, 30-36 h | 2.8% of 210,000 active | Potency, µM (titrated, usually from 46.1 µM), usual class: activators | AID 1458; note: nearly all actives have a fitted effect of over 55% in size
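qHTS luciferase splicing reporter: luminescence rises when SMN2 exon 7 is included in transfected HEK293 cells. Compound exposure lasted 30-36 h at 37C, with 4.5 mM final sodium butyrate as control, followed by a ONE-Glo read.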
Numbers stand for hits; [ ] = remark or other dose. Calls come from the whole dose curve; as a rule, active = well fitted curve in the direction sought with a large enough effect; inconclusive = small, poorly fitted or top-dose-only effect, or another doubt; inactive = no such curve, though single readings can be large; an effect the other way counts as inactive or inconclusive.

Cc1ccc(OCCn2nc3ccccc3n2)c(C)c1 was read as ELG1 genotox 18µM, NPC1 promoter act inactive, ELG1 repair inh inconclusive, FLuc modulator inconclusive, Rab9 promoter act inactive and SMN2 splice enh inactive.
`O=C(CSCc1ccc(F)cc1)N1CCN(c2ccc(Cl)cc2)CC1` gave FLuc modulator inactive.
`CC(=O)c1ccc(NC(=O)CSc2ccc(-c3sc(C)nc3C)nn2)cc1` gave ELG1 genotox inactive, NPC1 promoter act inactive, ELG1 repair inh 18µM, FLuc modulator 13µM and Rab9 promoter act inactive.
For CCOC(=O)c1sc(-c2ccc(Cl)cc2Cl)nc1O the results were ELG1 genotox inactive, NPC1 promoter act inactive, ELG1 repair inh inactive, FLuc modulator 17µM and Rab9 promoter act inactive.
For Cc1ccc(NC(=O)CSc2nc3ccccc3c(=O)n2CCCC(=O)N2CCCC2)cc1 the results were ELG1 genotox inactive, NPC1 promoter act inactive, ELG1 repair inh inactive, FLuc modulator inactive, Rab9 promoter act inactive and SMN2 splice enh inactive.
For CCOc1ccc2nc(NC(=O)Cc3cccs3)sc2c1 the results were ELG1 genotox inconclusive, NPC1 promoter act inconclusive, ELG1 repair inh inconclusive, FLuc modulator 12µM, Rab9 promoter act inconclusive and SMN2 splice enh inconclusive.
For Cc1cc(NCCCN2CCOCC2)n2ncc(-c3ccc(Cl)cc3)c2n1 the results were ELG1 genotox inconclusive, NPC1 promoter act inconclusive, ELG1 repair inh inconclusive, FLuc modulator 16.9µM, Rab9 promoter act inconclusive and SMN2 splice enh inactive.
Screening COc1cc(SC)ccc1C(=O)Nc1cc(C)c(OCC(=O)N2CCOCC2)c(C)c1 returned ELG1 genotox inactive, NPC1 promoter act inactive, ELG1 repair inh 15µM, FLuc modulator 6µM and Rab9 promoter act inactive.
Screening O=C(Nc1ccc(-c2cn3ccccc3n2)cc1)c1cc(Br)ccc1O returned SMN2 splice enh inactive[9.22 µM].
For COCCCNC(=O)c1cccn2c(=O)c3cc4ccccc4cc3nc12 the results were ELG1 genotox inactive, NPC1 promoter act inactive, ELG1 repair inh inconclusive, FLuc modulator 15µM, Rab9 promoter act inactive and SMN2 splice enh inactive.
Screening CCC(=O)Nc1nnc(-c2ccncc2)s1 returned ELG1 genotox inactive, NPC1 promoter act inactive, ELG1 repair inh inactive, FLuc modulator inactive, Rab9 promoter act inactive and SMN2 splice enh inactive.
Screening CS(=O)(=O)Nc1ccc(-c2cn3c(n2)SCC3)cc1 returned ELG1 genotox inactive, NPC1 promoter act inactive, ELG1 repair inh inconclusive, FLuc modulator inconclusive and Rab9 promoter act inactive.
`O=C(Cc1cccs1)Nc1nc2ccccc2s1` gave ELG1 genotox inactive, NPC1 promoter act inconclusive, ELG1 repair inh inconclusive, FLuc modulator 15µM, Rab9 promoter act 3.2µM and SMN2 splice enh inactive.
Screening CCN1CCN(Cc2ccc(NC(=O)c3ccc(C)c(NC(=O)c4ccnnc4)c3)cc2C(F)(F)F)CC1 returned ELG1 genotox inactive, NPC1 promoter act inactive, ELG1 repair inh inactive, FLuc modulator inactive and Rab9 promoter act inactive.
CCCC(=O)Nc1cccc(-c2nc3ccccc3c(=O)o2)c1 was read as ELG1 genotox inactive, NPC1 promoter act inactive, ELG1 repair inh inconclusive, FLuc modulator 1.3µM and Rab9 promoter act inactive.
Screening O=C1NC(=Nc2ccccc2)S/C1=C/c1cccnc1 returned ELG1 genotox inactive, NPC1 promoter act inactive, ELG1 repair inh inactive, FLuc modulator inconclusive, Rab9 promoter act inactive and SMN2 splice enh inactive.
For CCC(=O)NCCc1nc2cc(NC(=O)c3ccco3)ccc2n1C the results were ELG1 genotox inconclusive, NPC1 promoter act inconclusive, ELG1 repair inh inconclusive, FLuc modulator 16.9µM and Rab9 promoter act inconclusive.
`Cc1cc(C(=O)Cn2nc(C(=O)O)c3ccccc3c2=O)c(C)n1-c1ccc(F)cc1` gave ELG1 genotox inconclusive, NPC1 promoter act inactive, ELG1 repair inh inconclusive, FLuc modulator 2.7µM, Rab9 promoter act inactive and SMN2 splice enh inconclusive.
`CN(C)c1ccc(/C=C/C(=O)c2ccc3c(c2)OCCO3)cc1[N+](=O)[O-]` gave ELG1 genotox inactive, NPC1 promoter act inactive, ELG1 repair inh inactive, FLuc modulator 9.53µM, Rab9 promoter act inactive and SMN2 splice enh inactive.
Screening Cc1ccc(C)c(NC(=O)/C(C#N)=C/c2ccc(C(C)C)cc2)c1 returned FLuc modulator inactive and SMN2 splice enh inactive.
Screening O=C(Nc1cccc(Br)c1)c1ccc(CSc2ccccc2)cc1 returned ELG1 genotox inactive, NPC1 promoter act inactive, ELG1 repair inh inconclusive, FLuc modulator 12µM, Rab9 promoter act inactive and SMN2 splice enh inactive.
O=C(Nc1cccc(S(=O)(=O)N2CCOCC2)c1)c1ccc2c(=O)n3c(nc2c1)CCCCC3 was read as ELG1 genotox inactive, NPC1 promoter act inactive, ELG1 repair inh 12µM, FLuc modulator inconclusive, Rab9 promoter act inactive and SMN2 splice enh inactive.
`CCOc1ccc(N=C(NN)c2ccc3ccccc3n2)cc1` gave ELG1 genotox inconclusive, NPC1 promoter act inactive, ELG1 repair inh inconclusive, FLuc modulator 10.7µM, Rab9 promoter act inconclusive and SMN2 splice enh inactive.
`Cc1c(NCc2cc(Cl)cc(Cl)c2O)c(=O)n(-c2ccccc2)n1C` gave ELG1 genotox inactive, NPC1 promoter act inactive, ELG1 repair inh inactive, FLuc modulator inactive, Rab9 promoter act inactive and SMN2 splice enh inactive.
Screening O=C(c1cc(-c2ccc(Br)cc2)nc2ccccc12)N1CCC1 returned ELG1 genotox inactive, NPC1 promoter act inactive, ELG1 repair inh inactive, FLuc modulator 16.9µM and Rab9 promoter act inactive.
`CCN(CC)C(=O)c1c(NC(=O)c2ccccc2F)sc2c1CCC(C(C)(C)C)C2` (centres undefined) gave FLuc modulator inactive and SMN2 splice enh inactive.
For Cc1ccc(NC(=O)CSc2ccc(-c3ccccn3)nn2)cc1 the results were ELG1 genotox inconclusive, NPC1 promoter act inactive, ELG1 repair inh inconclusive, FLuc modulator inactive, Rab9 promoter act inactive and SMN2 splice enh inactive.
For N=c1c(C(=O)NC2CCCCC2)cc2c(=O)n3ccccc3nc2n1Cc1ccc(F)cc1 the results were ELG1 genotox inactive, NPC1 promoter act inactive, ELG1 repair inh 8.2µM, FLuc modulator inactive and Rab9 promoter act inactive.
`CCOc1cccc(-c2cc(C(=O)N/N=C/c3ccc(OC)c(CN4CCOCC4)c3)c3ccccc3n2)c1` gave ELG1 genotox inactive, NPC1 promoter act inactive, ELG1 repair inh 23µM, FLuc modulator 6µM, Rab9 promoter act inactive and SMN2 splice enh inactive.
CCOC(=O)C(CC)Sc1ncnc2c1c(-c1ccccc1)cn2-c1ccc(OC)cc1 (centres undefined) was read as FLuc modulator inactive and SMN2 splice enh inactive.
Screening O=S(=O)(c1cccc(-c2csc(-c3cccnc3)n2)c1)N1CCCCC1 returned ELG1 genotox inactive, NPC1 promoter act inactive, ELG1 repair inh inactive, FLuc modulator inactive, Rab9 promoter act inactive and SMN2 splice enh inactive.

Assay outcomes: PubChem BioAssay, National Center for Advancing Translational Sciences (NCATS)
